{"source": "PubChem BioAssay (Tox21)", "key": {"[1]": {"biological_target": "Peroxisome proliferator-activated receptor gamma (Homo sapiens) (UniProt P37231)", "sequence (P37231 whole entry, looked up)": "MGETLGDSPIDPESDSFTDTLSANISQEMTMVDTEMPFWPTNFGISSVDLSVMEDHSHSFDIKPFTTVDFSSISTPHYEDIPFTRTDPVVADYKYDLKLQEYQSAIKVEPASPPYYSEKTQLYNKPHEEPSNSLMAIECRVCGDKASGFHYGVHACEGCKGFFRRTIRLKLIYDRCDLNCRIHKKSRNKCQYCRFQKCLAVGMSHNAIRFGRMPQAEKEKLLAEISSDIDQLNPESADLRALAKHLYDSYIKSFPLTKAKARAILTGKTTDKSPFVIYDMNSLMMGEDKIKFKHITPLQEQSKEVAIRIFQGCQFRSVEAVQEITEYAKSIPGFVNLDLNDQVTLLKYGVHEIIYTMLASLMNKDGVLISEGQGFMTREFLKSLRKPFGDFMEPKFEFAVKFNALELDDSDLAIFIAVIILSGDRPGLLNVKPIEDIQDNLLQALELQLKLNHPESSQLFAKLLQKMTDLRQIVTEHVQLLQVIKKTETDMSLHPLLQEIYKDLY", "assay": "qHTS assay to identify small molecule antagonists of the peroxisome proliferator-activated receptor gamma (PPARg) signaling pathway (AID 743191; calls by dose curve; note: nearly all actives have a fitted effect of over 30% in size; note: potency is the fitted concentration of half-maximal effect)", "procedure,_shortened": "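GeneBLAzer PPARg UAS-bla HEK293H cells carrying a UAS-driven beta-lactamase reporter were plated at 3000 cells/well, preincubated 5 h at 37C, then given compound for 17 h at 37C; LiveBLAzer B/G FRET substrate was read after 1 h at room temperature.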"}, "[2]": {"assay": "qHTS assay to identify small molecule antagonists of the peroxisome proliferator-activated receptor gamma (PPARg) signaling pathway - cell viability counter screen (AID 743194); note: nearly all actives have a fitted effect of over 55% in size", "procedure,_shortened": "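PPARg-UAS-bla HEK293H cells were plated, rested 5 h at 37 C, then treated with compounds plus rosiglitazone (50 nM final) for 17 h at 37 C; viability was then read by CellTiter-Glo luminescence after 30 min at room temperature.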"}, "[3]": {"assay": "qHTS assay for small molecule agonists of the antioxidant response element (ARE) signaling pathway (AID 743202; active = well fitted activation curve with a large enough effect in the signal ratio in the repeat runs, not every such curve was filed as active; the % refers to the signal ratio)", "procedure,_shortened": "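Read-out: LiveBLAzer B/G FRET substrate fluorescence after 2 h at room temperature, following 16 h compound treatment at 37 C of HepG2 cells carrying an ARE-driven beta-lactamase reporter.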"}, "[4]": {"assay": "qHTS assay for small molecule agonists of the antioxidant response element (ARE) signaling pathway - cell viability counter screen (AID 743203; calls by dose curve; note: nearly all actives have a fitted effect of over 55% in size; note: potency is the fitted concentration of half-maximal effect)", "procedure,_shortened": "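ARE-bla HepG2 cells were plated, rested 5 h at 37C/5% CO2, then exposed to compounds in DMSO for 16 h. Viability was read as CellTiter-Glo luminescence after 30 min at room temperature, in the same wells as the ARE screen.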"}, "[5]": {"assay": "qHTS assay for small molecule activators of the heat shock response signaling pathway - cell viability counter screen (AID 743209); note: nearly all actives have a fitted effect of over 50% in size", "procedure,_shortened": "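HSE-bla HeLa cells plated overnight, then exposed to Tox21 compounds (23 nL in DMSO) for 5 h at 37 C. After the bla reporter read, CellTiter-Glo was added in the same wells and luminescence read after 30 min at room temperature.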"}, "[6]": {"assay": "qHTS assay for small molecule activators of the heat shock response signaling pathway (AID 743210; active = well fitted activation curve with a large enough effect in the signal ratio in the repeat runs, with a control signal flat, not every such curve was filed as active; the % refers to the signal ratio; note: series mostly up to about 63 µM)", "procedure,_shortened": "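HSE-bla HeLa cells (beta-lactamase reporter under heat shock response elements) were exposed to compounds for 5 h at 37 C, then loaded with LiveBLAzer B/G FRET substrate for 2.5 h at room temperature before fluorescence reading.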"}, "[7]": {"assay": "qHTS assay to identify small molecule that activate the aryl hydrocarbon receptor (AhR) signaling pathway - cell viability counter screen (AID 743086);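 note: HepG2 liver cells carrying the AhR DRE luciferase reporter; series mostly up to about 70 µM; nearly all actives have a fitted effect of over 45% in size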", "procedure,_shortened": "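HepG2-AhR-luc (HG2L7.5c1) cells, 4000/well, were preincubated 5 h at 37C, exposed to compound in qHTS format for 24 hr at 37C, then given CellTiter-Fluor for 30 min; viability was read as fluorescence in the reporter wells.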"}}, "note": "Records with an inconclusive call do not appear. Where a call stands in place of a potency, no number is given. Unmarked numbers belong to inactive results. Active and inactive are the calls of the source. Unless noted, calls come from the whole dose curve; as a rule, active = well fitted curve in the direction sought with a large enough effect in the repeat runs; inconclusive = weak or mixed curves; inactive = no such curve, though single readings can be large; an effect the other way counts as inactive or inconclusive.", "data": [{"smiles": "CC(C)Cc1ccc(C(C)C(=O)OCc2ccccn2)cc1", "note": "(stereo unspecified)", "values": [{"measurement": "Potency", "setting": "[1]", "result": "inactive"}, {"measurement": "Potency", "setting": "[2]", "result": "inactive"}, {"measurement": "Potency", "setting": "[3]", "result": "inactive"}, {"measurement": "Potency", "setting": "[4]", "result": "inactive"}, {"measurement": "Potency", "setting": "[5]", "result": "inactive"}, {"measurement": "Potency", "setting": "[6]", "result": "inactive"}]}, {"smiles": "CCCCCCOC(=O)NC(=N)c1ccc(NCc2nc3cc(C(=O)N(CCC(=O)OCC)c4ccccn4)ccc3n2C)cc1", "values": [{"measurement": "Potency", "setting": "[1]", "result": "29.8 µM (active)"}, {"measurement": "Potency", "setting": "[4]", "result": "26.6 µM (active)"}, {"measurement": "Potency", "setting": "[6]", "result": "inactive"}]}, {"smiles": "CC1=CCCC(C)(C)C12CCC(C)O2", "note": "(stereo unspecified)", "values": [{"measurement": "Potency", "setting": "[7]", "result": "inactive"}, {"measurement": "Potency", "setting": "[2]", "result": "inactive"}, {"measurement": "Potency", "setting": "[4]", "result": "inactive"}, {"measurement": "Potency", "setting": "[5]", "result": "inactive"}, {"measurement": "Potency", "setting": "[6]", "result": "inactive"}]}, {"smiles": "O[C@@H](COc1cccc2ncccc12)CN1CCN(C2c3ccccc3[C@@H]3[C@H](c4ccccc42)C3(F)F)CC1", "note": "(stereo partly specified)", "values": [{"measurement": "Potency", "setting": "[4]", "result": "15 µM (active)"}]}, {"smiles": "Nc1ccccc1S(=O)(=O)c1ccccc1", "values": [{"measurement": "Potency", "setting": "[7]", "result": "inactive"}, {"measurement": "Potency", "setting": "[4]", "result": "inactive"}, {"measurement": "Potency", "setting": "[5]", "result": "inactive"}, {"measurement": "Potency", "setting": "[6]", "result": "inactive"}]}, {"smiles": "Cc1ccc(C(C)OC(=O)C2(C)CCC(C(=O)O)C2(C)C)cc1", "note": "(stereo unspecified)", "values": [{"measurement": "Potency", "setting": "[2]", "result": "inactive"}, {"measurement": "Potency", "setting": "[4]", "result": "inactive"}, {"measurement": "Potency", "setting": "[5]", "result": "inactive"}, {"measurement": "Potency", "setting": "[6]", "result": "inactive"}]}, {"smiles": "CCCC(=O)Nc1ccc(O)c(C(C)=O)c1", "values": [{"measurement": "Potency", "setting": "[2]", "result": "inactive"}, {"measurement": "Potency", "setting": "[4]", "result": "inactive"}, {"measurement": "Potency", "setting": "[5]", "result": "inactive"}, {"measurement": "Potency", "setting": "[6]", "result": "inactive"}]}, {"smiles": "COc1ccc2cccc(CCNC(C)=O)c2c1", "values": [{"measurement": "Potency", "setting": "[1]", "result": "inactive"}, {"measurement": "Potency", "setting": "[2]", "result": "inactive"}, {"measurement": "Potency", "setting": "[3]", "result": "inactive"}, {"measurement": "Potency", "setting": "[4]", "result": "inactive"}, {"measurement": "Potency", "setting": "[5]", "result": "inactive"}, {"measurement": "Potency", "setting": "[6]", "result": "inactive"}]}, {"smiles": "COCCCN1CCC(NC(=O)c2cc(Cl)c(N)c3c2OCC3)CC1", "values": [{"measurement": "Potency", "setting": "[1]", "result": "inactive"}, {"measurement": "Potency", "setting": "[2]", "result": "inactive"}, {"measurement": "Potency", "setting": "[3]", "result": "inactive"}, {"measurement": "Potency", "setting": "[4]", "result": "inactive"}, {"measurement": "Potency", "setting": "[5]", "result": "inactive"}, {"measurement": "Potency", "setting": "[6]", "result": "inactive"}]}, {"smiles": "O=C(O)C1(C(=O)O)CCC1.[NH2-].[NH2-].[Pt+2]", "values": [{"measurement": "Potency", "setting": "[1]", "result": "inactive"}, {"measurement": "Potency", "setting": "[2]", "result": "inactive"}, {"measurement": "Potency", "setting": "[4]", "result": "inactive"}, {"measurement": "Potency", "setting": "[6]", "result": "inactive"}]}, {"smiles": "CCN(CC)c1ccc(C(=C2C=CC(=[N+](CC)CC)C=C2)c2cc(S(=O)(=O)O)ccc2S(=O)(=O)[O-])cc1", "values": [{"measurement": "Potency", "setting": "[3]", "result": "inactive"}, {"measurement": "Potency", "setting": "[4]", "result": "inactive"}, {"measurement": "Potency", "setting": "[6]", "result": "inactive"}]}, {"smiles": "CN(C)c1ccc(/C=C/c2ccc([N+](=O)[O-])cc2)cc1", "values": [{"measurement": "viability change, negative = cytotoxic", "setting": "[7]", "result": "24.5% [at 8.47 µM]"}, {"measurement": "activity change, negative = cytotoxicity", "setting": "[2]", "result": "9.25% [at 5.95 µM]"}, {"measurement": "activation", "setting": "[3]", "result": "-18.5% [at 8.36 µM]"}, {"measurement": "viability change, negative = cytotoxic", "setting": "[4]", "result": "0.634% [at 8.36 µM]"}, {"measurement": "activity change, negative = cytotoxicity", "setting": "[5]", "result": "-1.13% [at 5.95 µM]"}, {"measurement": "activation", "setting": "[6]", "result": "0.443% [at 5.95 µM]"}]}, {"smiles": "Cc1ccccc1S(=O)(=O)O", "values": [{"measurement": "Potency", "setting": "[7]", "result": "inactive"}, {"measurement": "Potency", "setting": "[2]", "result": "inactive"}, {"measurement": "Potency", "setting": "[3]", "result": "inactive"}, {"measurement": "Potency", "setting": "[4]", "result": "inactive"}, {"measurement": "Potency", "setting": "[5]", "result": "inactive"}, {"measurement": "Potency", "setting": "[6]", "result": "inactive"}]}, {"smiles": "CC(C)(O)c1ccc(CNC(=O)c2cccnc2Oc2ccc(F)cc2)cc1", "values": [{"measurement": "Potency", "setting": "[7]", "result": "inactive"}, {"measurement": "Potency", "setting": "[2]", "result": "inactive"}, {"measurement": "Potency", "setting": "[4]", "result": "inactive"}, {"measurement": "Potency", "setting": "[5]", "result": "inactive"}, {"measurement": "Potency", "setting": "[6]", "result": "inactive"}]}, {"smiles": "NS(=O)(=O)c1ccc(N2CCCCS2(=O)=O)cc1", "values": [{"measurement": "Potency", "setting": "[2]", "result": "inactive"}, {"measurement": "Potency", "setting": "[3]", "result": "inactive"}, {"measurement": "Potency", "setting": "[4]", "result": "inactive"}, {"measurement": "Potency", "setting": "[6]", "result": "inactive"}]}, {"smiles": "CCCCC", "values": [{"measurement": "Potency", "setting": "[7]", "result": "inactive"}, {"measurement": "Potency", "setting": "[3]", "result": "inactive"}, {"measurement": "Potency", "setting": "[4]", "result": "inactive"}, {"measurement": "Potency", "setting": "[5]", "result": "inactive"}, {"measurement": "Potency", "setting": "[6]", "result": "inactive"}]}, {"smiles": "O=C(O)c1nc(Cl)c(Cl)c(Cl)c1Cl", "values": [{"measurement": "Potency", "setting": "[7]", "result": "inactive"}, {"measurement": "Potency", "setting": "[2]", "result": "inactive"}, {"measurement": "Potency", "setting": "[4]", "result": "inactive"}, {"measurement": "Potency", "setting": "[5]", "result": "inactive"}, {"measurement": "Potency", "setting": "[6]", "result": "inactive"}]}, {"smiles": "CCC(C)O", "note": "(stereo unspecified)", "values": [{"measurement": "Potency", "setting": "[7]", "result": "inactive"}, {"measurement": "Potency", "setting": "[2]", "result": "inactive"}, {"measurement": "Potency", "setting": "[3]", "result": "inactive"}, {"measurement": "Potency", "setting": "[4]", "result": "inactive"}, {"measurement": "Potency", "setting": "[6]", "result": "inactive"}]}, {"smiles": "CCC(C)c1cc(C(C)(C)C)c(O)c(C(C)(C)C)c1", "note": "(stereo unspecified)", "values": [{"measurement": "Potency", "setting": "[7]", "result": "inactive"}, {"measurement": "Potency", "setting": "[4]", "result": "inactive"}]}, {"smiles": "CN(C)CCOC(c1ccccc1)c1ccc(Br)cc1", "note": "(stereo unspecified)", "values": [{"measurement": "Potency", "setting": "[4]", "result": "inactive"}, {"measurement": "Potency", "setting": "[5]", "result": "inactive"}, {"measurement": "Potency", "setting": "[6]", "result": "inactive"}]}, {"smiles": "CC(C)O.CC(C)O.CCOC(=O)/C=C(\\C)O.CCOC(=O)/C=C(\\C)O.[Ti]", "values": [{"measurement": "Potency", "setting": "[7]", "result": "inactive"}, {"measurement": "Potency", "setting": "[2]", "result": "inactive"}, {"measurement": "Potency", "setting": "[4]", "result": "inactive"}, {"measurement": "Potency", "setting": "[6]", "result": "inactive"}]}]}
